RPL19A TOR yeast: yeast TOR pathway RPL19A-GFP modulation. S. cerevisiae RPL19A-GFP strain, flow cytometry, 3 h; stronger effect = lower value. percent response vs DMSO, % at 10 µM. hit rate 0.3% among 330,000;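 active = percent response vs DMSO below 50%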;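 also: median channel GFP fluorescence of the barcoded RPL19A-GFP strain; lower means less RPL19A-GFP as with rapamycin TOR inhibition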
MEP2-GFP yeast: yeast TOR pathway MEP2-GFP modulation | GFP response vs DMSO, % at 10 µM | AID 2016 | S. cerevisiae MEP2-GFP strain, flow cytometry GFP, 3 h; 100% = DMSO control level | hit rate 0.51% among 330,000;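 active = GFP response versus DMSO above a set limit, roughly screen mean plus 3 SD, cut at about 180% in these data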;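 also: median GFP fluorescence of the barcode-gated MEP2-GFP cells per well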
CIT2 TOR yeast: modulators of TOR pathway CIT2-GFP in S. cerevisiae. S. cerevisiae CIT2-GFP strain, flow cytometry, 3 h; 100 means same as DMSO wells. GFP response vs DMSO, % at 10 µM. hit rate 0.065% among 320,000;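 active = GFP response relative to DMSO above a set limit, near the screen mean plus 3 SD, cut at about 150% in these data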;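 also: ratio of well median GFP fluorescence to mean of DMSO wells on the plate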
LAP4-GFP MLPCN: yeast TOR pathway LAP4-GFP modulation. S. cerevisiae LAP4-GFP multiplex, flow cytometry GFP, 3 h; median GFP as percent of DMSO wells. GFP response vs DMSO, % at 10 µM. hit rate 0.34% among 320,000;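 active = GFP response vs DMSO above a set limit, about the screen mean plus 3 SD, cut at about 150% in these data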
AGP1-GFP MLPCN: yeast TOR pathway AGP1-GFP modulation; S. cerevisiae AGP1-GFP multiplex flow cytometry, 3 h; GFP as percent of DMSO wells; GFP response vs DMSO, % at 10 µM; hit rate 0.02% among 320,000; AID 2066;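 active = GFP response relative to DMSO above a set limit, near screen average plus 3 SD, cut at about 150% in these data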;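 also: median GFP channel fluorescence of the gated AGP1 strain per well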
LAP4-GFP pick2: yeast LAP4-GFP modulation, second cherry pick; shares compounds with LAP4-GFP MLPCN; S. cerevisiae LAP4-GFP strain, flow cytometry GFP, 3 h; GFP response vs DMSO, % at 10 µM; hit rate 20% among 590; AID 2621;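 active = GFP signal as percent of the solvent control above about 150%, meaning raised reporter expression, limit read from the data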
MEP2-GFP pick2: reconfirmed MEP2-GFP TOR pathway modulator in yeast | GFP response vs DMSO, % at 10 µM | AID 2622 | shares compounds with LAP4-GFP MLPCN | hit rate 10% among 590 | S. cerevisiae MEP2-GFP strain, flow cytometry GFP, 3 h;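 active = GFP signal above 150% of the solvent control wells, that is a rise of more than half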;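 also: median channel GFP fluorescence of all gated yeast cells per well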
RPL19A-GFP pick2: reconfirmed modulator of RPL19A-GFP TOR reporter in yeast | shares compounds with LAP4-GFP MLPCN | S. cerevisiae RPL19A-GFP strain, flow cytometry GFP, 3 h; stronger effect = lower value; 100% means same as DMSO wells | GFP response vs DMSO, % at 10 µM | hit rate 3% among 590;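 active = under 65% GFP response relative to DMSO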;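 also: median GFP channel fluorescence per well over the all cells gate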
CIT2 GFP CP2: yeast CIT2-GFP TOR reporter modulation, second cherry pick | shares compounds with LAP4-GFP MLPCN | S. cerevisiae CIT2-GFP strain, flow cytometry GFP, 3 h; DMSO control wells read 100% | GFP response vs DMSO, % at 10 µM | hit rate 8% among 590 | AID 2624;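 active = GFP response vs DMSO above about 150%, limit read from the data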;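 also: median green fluorescence per well over all gated yeast cells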
AGP1-GFP pick2: reconfirmed modulator of AGP1-GFP TOR reporter in yeast | shares compounds with LAP4-GFP MLPCN | S. cerevisiae AGP1-GFP strain, flow cytometry GFP, 3 h | percent response vs DMSO, % at 10 µM | 590 tested, under 10 active | AID 2643;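 active = over 150 percent of DMSO response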;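 also: median GFP channel fluorescence over all cells without mother daughter split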
s288c autofluor: counter-screen for compound autofluorescence in yeast s288c cells; fluorescence change (kMESF span) at 33 µM; 610 tested, under 10 active; shares compounds with LAP4-GFP MLPCN; S. cerevisiae s288c, 520 nm autofluorescence, flow cytometry, 3 h; stronger effect = higher value; zero means same as solvent-only cells; AID 2757;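 active = fluorescence span over the dose series, or activity score, above about 33, limit read from the data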
s288c autofl DR: yeast s288c autofluorescence artifact in dose response; shares compounds with LAP4-GFP MLPCN; S. cerevisiae s288c parental, compound autofluorescence, flow cytometry, 3 h; fluorescence change (span) at 33 µM; 110 tested, under 10 active;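 active = fluorescence change span, or the activity score built from it, above 25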
TORC1 bypass gr: compounds blocking wildtype yeast growth but not TORC1 bypass cells; shares compounds with LAP4-GFP MLPCN; 120 tested, under 10 active; S. cerevisiae BY4741 spot growth rating, 48-72 h; stronger effect = lower value; growth rating (0-3) at 30 µM;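 active = growth rating at most 1 for wild type yeast while the TORC1 bypass strain still grows fully, rated 3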
Of the large screens only hits and unclear results are named; the others gave an inactive call (follow-up assays come after a bar, where shown). A selection: hits, their analogues and other compounds. The true share with any hit is near 0.89%.

COc1ccc(NC(=O)CC(C)=O)c(OC)c1	none (no result: RPL19A TOR yeast, MEP2-GFP yeast, CIT2 TOR yeast, LAP4-GFP MLPCN, AGP1-GFP MLPCN) | LAP4-GFP pick2 inactive | MEP2-GFP pick2 inactive | RPL19A-GFP pick2 inactive | CIT2 GFP CP2 inactive | AGP1-GFP pick2 inactive
ClC(Cl)(c1nnnn1-c1ccccc1)c1nnnn1-c1ccccc1	LAP4-GFP MLPCN 232 | LAP4-GFP pick2 265 | MEP2-GFP pick2 inactive | RPL19A-GFP pick2 inactive | CIT2 GFP CP2 inactive | AGP1-GFP pick2 inactive | s288c autofluor inactive
Cc1ccccc1OCCOC(=O)c1ccc(S(=O)(=O)N2CCCC2)cc1	CIT2 TOR yeast 158 | LAP4-GFP pick2 inactive | MEP2-GFP pick2 inactive | RPL19A-GFP pick2 inactive | CIT2 GFP CP2 inactive | AGP1-GFP pick2 inactive | s288c autofluor inactive
OCCN1CCN(c2nc(-c3ccccc3O)nc3ccccc23)CC1	none (no result: LAP4-GFP MLPCN)
O=C1C(Cl)=C(Nc2ccccc2O)C(=O)N1CCc1ccccc1	none | s288c autofluor inactive
O=C1Nc2ccccc2/C1=C/C(=O)c1cccs1	CIT2 TOR yeast inconclusive, AGP1-GFP MLPCN inconclusive
CC(=O)Nc1ccc(NS(=O)(=O)c2cc(Cl)sc2Cl)cc1	none
C/C(=N\Nc1ncnc2sc(C)c(C)c12)c1ccccn1	MEP2-GFP yeast active, CIT2 TOR yeast active, LAP4-GFP MLPCN 869, AGP1-GFP MLPCN 203 | s288c autofluor 94
O=C(COC(=O)CNS(=O)(=O)c1cc(C(F)(F)F)ccc1Cl)NC1CC1	none
Cc1ccc(S(=O)(=O)N2CCCC2CNC(=O)C(=O)NC2CC2)cc1 (configuration not stated)	none
CC/C(=N\NC(=O)C1CC1)c1cccc(Cl)c1	none
O=C(Nc1ccc(C(=O)N2CCCCC2)cc1)c1ccccc1Br	MEP2-GFP yeast 217.9, LAP4-GFP MLPCN 151.8 | LAP4-GFP pick2 inactive | MEP2-GFP pick2 inactive | RPL19A-GFP pick2 inactive | CIT2 GFP CP2 inactive | AGP1-GFP pick2 inactive
COc1ccc(NC(=O)C2CCN(S(=O)(=O)c3cccc4nonc34)CC2)cc1	none
CC(=O)Oc1oc(-c2ccccc2)nc1C=Nc1ccccc1	none | s288c autofluor inactive
CCN1CCN(C(=O)c2ccc(C)c(S(=O)(=O)Nc3cccc(C)c3)c2)CC1	CIT2 TOR yeast 166 | LAP4-GFP pick2 inactive | MEP2-GFP pick2 inactive | RPL19A-GFP pick2 inactive | CIT2 GFP CP2 inactive | AGP1-GFP pick2 inactive
CCCCCCCCCCCCCCCC[n+]1cccc2ccccc21	RPL19A TOR yeast 12 | LAP4-GFP pick2 154 | MEP2-GFP pick2 inactive | RPL19A-GFP pick2 inactive | CIT2 GFP CP2 inactive | AGP1-GFP pick2 inactive | s288c autofluor inactive
O=C(NC1CCN(c2ncccn2)CC1)c1c(F)cccc1F	none
CC(=O)OCC1=C(C(=O)O)N2C(=O)C(NC(=O)CC(C)c3ccccc3)C2SC1 (configuration not stated)	none
c1ccc(-c2nnnn2-c2ccccc2)cc1	none
C/C(=N\NC(=O)c1ccc(C(C)(C)C)cc1)c1ccccn1	none (no result: RPL19A TOR yeast, MEP2-GFP yeast, CIT2 TOR yeast, LAP4-GFP MLPCN, AGP1-GFP MLPCN) | s288c autofl DR inactive | TORC1 bypass gr inactive
CC1=CC(=O)C(C(C)=Nc2ccccc2Cl)C(=O)O1 (configuration not stated)	none
COc1ccc(NC(=O)CSc2nc3ccccc3c(=O)n2CCCC(=O)NCC2CCCO2)c(OC)c1 (configuration not stated)	none
Cc1onc(-c2c(Cl)cccc2Cl)c1NC(=O)NNc1ccccc1	none
Cc1cc(S(=O)(=O)ON2C(=O)c3ccccc3C2=O)ccc1F	LAP4-GFP MLPCN 172.6 | s288c autofluor inactive
Cc1ccc(S(=O)(=O)Cc2cc(F)c([N+](=O)[O-])cc2[N+](=O)[O-])cc1	LAP4-GFP MLPCN 172 | s288c autofluor inactive
O=c1c(-c2ccc(Cl)cc2)[n+]([O-])c2ccccc2n1O	LAP4-GFP MLPCN 165.2 | s288c autofluor inactive
O=C1N(c2ccccc2C(F)(F)F)O[C@@]1(c1ccccc1)C1CCCC1	none | LAP4-GFP pick2 inactive | MEP2-GFP pick2 inactive | RPL19A-GFP pick2 inactive | CIT2 GFP CP2 inactive | AGP1-GFP pick2 inactive | s288c autofluor inactive
O=Cc1ccc(OCCOc2ccc([N+](=O)[O-])cc2)cc1	none
Cc1cc(NC(=O)CSc2nnc(Nc3ccccc3)s2)no1	none
CCS(=O)(=O)C1=NN2C(=N)/C(=C\c3ccc(OC(=O)c4ccco4)c(Br)c3)C(=O)N=C2S1	none
CC(=O)OC1CC2(C)/C(=N\O)CCC2C2CCc3cc(O)ccc3C12 (configuration not stated)	none
CCOc1ncccc1C(=O)OCC(=O)c1ccccc1	none
Cc1onc(-c2c(Cl)cccc2Cl)c1NC(=O)NC1CCSC1 (configuration not stated)	none
O=C(c1ccc(C(=O)N2CCCc3ccccc32)s1)N1CCCc2ccccc21	LAP4-GFP MLPCN 171 | LAP4-GFP pick2 inactive | MEP2-GFP pick2 164 | RPL19A-GFP pick2 inactive | CIT2 GFP CP2 inactive | AGP1-GFP pick2 inactive | s288c autofluor inactive | s288c autofl DR inactive | TORC1 bypass gr inactive
COC(=O)/C(=N\Nc1ccc(Cl)cc1)Sc1nnc(-c2ccc(OC)cc2)n1C	none

High-throughput results deposited in PubChem by NMMLSC.
